KCNQ2 inh = KCNQ2 (rat) channel inhibition | CHO-K1 KCNQ2, FluxOR thallium flux, 20 min; stronger effect = lower value | B-score at 10 µM | 310,000 tested, 1.1% active | AID 2156;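 active = fluorescence ratio B-score at most minus 3 library SDs, with starting brightness B-score within 2 library SDs, cut at about -5.5 in these data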
KCNQ2 enhance = KCNQ2 (rat) channel potentiation | O88943 | CHO-K1 KCNQ2, FluxOR thallium flux fluorescence; stronger effect = higher value | B-score at 10 µM | 310,000 tested, 0.54% active | AID 2239;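 active = fluorescence ratio B-score at least 3 SD of library B-scores, with initial fluorescence B-score within 3 of them, cut at about 5.3 in these data; same plate scores as AID 2156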;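 note: B-score of peak minus minimum over baseline fluorescence ratio after K+ and Tl+ stimulus; positive B-score means potentiation of KCNQ2 with more thallium influx and brighter signal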
Kir21 confirm = confirmation of mouse Kir2.1 potassium channel inhibitors; shares compounds with KCNQ2 enhance; Kir2.1-expressing cells, FluxOR thallium flux fluorescence; stronger effect = lower value; Tl flux remaining, % of negative control (stronger effect = lower value), % at 10 µM; 2,300 tested, 41% active;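 active = Primary-screen hit whose thallium flux fell at least 3 control SD below untreated wells in both duplicates, with normal baseline fluorescence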
HEK293 ctr = counter-screen for Kir2.1 inhibitors: effect in parental HEK293 cells; shares compounds with KCNQ2 enhance; FluxOR thallium flux fluorescence; 0% = unstimulated blank wells; FluxOR signal as % of negative control (100 = no effect), % at 10 µM; 2,300 tested, 19% active;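 active = dye signal at least 3 control SD above or below untreated wells in both duplicates, raw fluorescence within 3, either direction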;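 note: percent is based on the flux ratio of peak minus minimum fluorescence over baseline F0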
CHO-K1 Tl ctr = parental CHO-K1 activity in KCNQ2 potentiator counter-screen. activity increase over 3SD of controls, % at 10 µM. parental CHO-K1 cells, FluxOR thallium flux fluorescence; zero = vehicle mean+3SD, 100% = vehicle-minus-blank window. AID 2282. shares compounds with KCNQ2 enhance. 1,200 tested, 43% active;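 active = signal rise of at least 3 SD above the untreated control mean, in both duplicate wells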;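 note: counter screen of KCNQ2 potentiator hits so any rise reflects channel-independent effects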
KCNQ1 pot spec = human KCNQ1 counter-target activity of KCNQ2 potentiators. shares compounds with KCNQ2 enhance. CHO KCNQ1 stable, FluxOR thallium flux fluorescence; beyond 3SD, as % of vehicle-control signal. activation over 3SD threshold, % at 10 µM. 1,200 tested, 28% active;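 active = fluorescence ratio rise of at least 3 SD of vehicle wells above their mean, in both replicate wells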
Target sequence (P51787 whole entry, looked up): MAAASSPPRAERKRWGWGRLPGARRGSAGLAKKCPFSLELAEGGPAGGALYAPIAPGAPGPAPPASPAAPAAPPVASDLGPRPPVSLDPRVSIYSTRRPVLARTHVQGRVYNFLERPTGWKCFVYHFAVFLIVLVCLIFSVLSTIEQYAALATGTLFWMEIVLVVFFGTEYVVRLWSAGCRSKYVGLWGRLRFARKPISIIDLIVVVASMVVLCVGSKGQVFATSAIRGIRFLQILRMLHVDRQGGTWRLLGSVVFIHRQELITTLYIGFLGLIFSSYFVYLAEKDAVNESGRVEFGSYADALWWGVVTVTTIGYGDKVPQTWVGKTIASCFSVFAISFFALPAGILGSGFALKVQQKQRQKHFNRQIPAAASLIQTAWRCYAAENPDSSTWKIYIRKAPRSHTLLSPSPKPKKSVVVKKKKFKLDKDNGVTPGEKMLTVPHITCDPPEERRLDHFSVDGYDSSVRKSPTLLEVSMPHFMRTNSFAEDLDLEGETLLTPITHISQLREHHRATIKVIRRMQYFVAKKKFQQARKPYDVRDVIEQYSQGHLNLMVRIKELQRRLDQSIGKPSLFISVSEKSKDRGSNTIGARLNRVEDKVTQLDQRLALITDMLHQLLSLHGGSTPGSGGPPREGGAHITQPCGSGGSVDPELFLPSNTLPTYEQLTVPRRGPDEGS
KCNQ2 pot confirm = confirmation of rat KCNQ2 potassium channel potentiators | shares compounds with KCNQ2 enhance | CHO-KCNQ2 cells, FluxOR thallium flux fluorescence | potentiation, less the hit threshold, % at 10 µM | 1,200 tested, 68% active | AID 2287;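 active = fluorescence ratio rising 3 SD or more over the vehicle control mean in both replicates, plus primary screen hit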;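 note: peak minus minimum thallium fluorescence divided by baseline after K/Tl stimulus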
Kir2-1 sel = selectivity of KCNQ2 potentiators: effect on mouse Kir2.1; 1,200 tested, 2% active; AID 2345; activity over 3SD threshold, % at 10 µM; HEK293 Kir2.1, FluxOR thallium flux fluorescence; shares compounds with KCNQ2 enhance;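 active = fluorescence ratio rise of at least 3 SD above the vehicle-control mean, seen in both replicates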
KCNQ2 W236L pot = rat KCNQ2 W236L mutant potentiation by KCNQ2 potentiators. shares compounds with KCNQ2 enhance. CHO KCNQ2-W236L, automated patch clamp current. current increase over 3SD of negative controls (%), stronger effect = higher value, % at 25 µM. 940 tested, 10% active. AID 2558;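 active = current increase at least 3 SD of the untreated controls above them in both duplicate recordings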
Hits are given with their value; 0 = inactive; - = not tested or not shown. Hits are enriched below; roughly 1.6% of the tested compounds scored in any of these assays.

SMILES | KCNQ2 inh | KCNQ2 enhance | Kir21 confirm | HEK293 ctr | others
COC(=O)C1=C(C)NC(=O)C1(NS(=O)(=O)c1ccc(NC(C)=O)cc1)C(F)(F)F (configuration not stated) | 0 | 0 | - | -
CCOc1ccc(NC2=NC(C(=O)NCc3ccccc3)CC(=O)N2)cc1 (configuration not stated) | 0 | - | - | -
CC1Cc2ccccc2N1C(=S)NC(=O)C1(C)CC1(Cl)Cl (configuration not stated) | 0 | 7.2 | 0 | 272% | CHO-K1 Tl ctr=0;KCNQ1 pot spec=0;KCNQ2 pot confirm=26;Kir2-1 sel=0;KCNQ2 W236L pot=0
Cc1cc(SCC(=O)NC2CCCC2)nc2ccccc12 | 0 | - | - | -
COc1ccc(OC)c(NS(=O)(=O)c2c(C(=O)N3CCCCCC3)c(C)n(C)c2C)c1 | 0 | - | - | -
CCN(c1ccccc1)S(=O)(=O)c1ccc(Cl)c(NC(=O)CSc2nnc(C)s2)c1 | 0 | - | - | -
CCc1nnc(NC(=O)c2nc(S(=O)(=O)Cc3ccccc3)ncc2Cl)s1 | 0 | 12 | 0 | 0 | CHO-K1 Tl ctr=97;KCNQ1 pot spec=0;KCNQ2 pot confirm=87;Kir2-1 sel=0;KCNQ2 W236L pot=70%
CC(C)(C)OC(=O)C(Cc1ccc(OC(C)(C)C)cc1)NC(=O)CNC(=O)OCc1ccccc1 (configuration not stated) | 0 | - | - | -
CCCc1cc(=O)[nH]c(SCC(=O)c2cc(C)n(CCOC)c2C)n1 | 0 | 0 | - | -
COC(c1ccc(Cl)cc1)(c1ccc(Cl)cc1)C(Oc1nc(C)cc(C)n1)C(=O)O (configuration not stated) | 0 | - | - | -
CC1(C)CC(=O)C2=C(C1)OC(N)=C(C#N)C2Cc1ccccc1 (configuration not stated) | 0 | - | - | -
CCc1ccc(NC(=O)C2CCCCC2C(=O)O)cc1 (configuration not stated) | 0 | 0 | - | -
CC[N+](CC)(CC)CCCCOc1ccc2c(c1)C(=O)c1cc(OCCCC[N+](CC)(CC)CC)ccc1-2 | 0 | 0 | - | -
CCc1ccc(C(=O)CSC2=C(C#N)C(c3ccco3)C(C(C)=O)=C(C)N2)cc1 (configuration not stated) | 0 | 9.8 | 0 | 0 | CHO-K1 Tl ctr=112.8;KCNQ1 pot spec=0;KCNQ2 pot confirm=0;Kir2-1 sel=0
CCN1CCN(Cc2c3ccccc3cc3ccccc23)CC1 | 0 | - | - | -
CCCc1nnc(NC(=O)c2nc(S(=O)(=O)Cc3ccc(C)cc3)ncc2Cl)s1 | 0 | 10 | - | - | CHO-K1 Tl ctr=0;KCNQ1 pot spec=0;KCNQ2 pot confirm=55;Kir2-1 sel=0;KCNQ2 W236L pot=25%
O=C(NCc1ccc2c(c1)OCO2)NC1CCCCC1 | 0 | 5.7 | 0 | 0 | CHO-K1 Tl ctr=38;KCNQ1 pot spec=0;KCNQ2 pot confirm=0;Kir2-1 sel=0
O=C(COc1ccc(F)cc1)N1c2ccccc2CCc2ccccc21 | 0 | - | - | -
CC(C)(C)N(NC(=O)OCc1ccccc1)C(=O)c1ccccc1 | 0 | - | - | -
COc1ccc(Cc2nc3ccc(C(=O)N(C)CCCN4CCOCC4)cc3o2)cc1 | 0 | - | - | -
O=C(COc1ccc2c(c1)oc(=O)c1ccccc12)NCCCN1CCOCC1 | 0 | 0 | - | -
O=C(CSc1nnnn1C1CCCC1)N1CCCc2ccccc21 | 0 | - | - | -
COCCNC(=S)N1CCN(Cc2cccc(OC)c2)CC1 | 0 | - | - | -
CC(=O)OC1CC2(C)/C(=N\O)CCC2C2CCc3cc(O)ccc3C12 (configuration not stated) | 0 | 0 | - | -
CCCCCCCCCC[n+]1cccc2c3ccccc3ccc21 | 0 | - | 7.5% | 0
SMILES | KCNQ2 inh | KCNQ2 enhance | Kir21 confirm | HEK293 ctr | others
COc1cc(/C=C/c2ccc3cccc(O)c3n2)cc(Br)c1OC | 0 | - | - | -
CN(Cc1ccccc1)C(=O)CCn1c(=O)oc2ccccc21 | 0 | 0 | - | -
Cc1c(NC2=NC3(CCCCC3)Cc3ccccc32)c(=O)n(-c2ccccc2)n1C | 0 | 0 | - | -
c1ccc2c(NCCc3c[nH]c4ccccc34)c3ccccc3nc2c1 | 0 | - | 38% | 0
CCOC(=O)N1CCN(C(=O)c2ccccc2N(Cc2ccccc2)S(=O)(=O)c2ccccc2)CC1 | 0 | - | - | -
O=C(CC12CC3CC(CC(C3)C1)C2)Nc1cccc2ncccc12 | 0 | 11 | 0 | 0 | CHO-K1 Tl ctr=0;KCNQ1 pot spec=0;KCNQ2 pot confirm=45;Kir2-1 sel=0;KCNQ2 W236L pot=0
Cc1ccc(C(C)NC(=S)NCc2ccc(F)cc2)cc1C (configuration not stated) | 0 | 8.1 | 68% | 0 | CHO-K1 Tl ctr=0.0;KCNQ1 pot spec=45;KCNQ2 pot confirm=33;Kir2-1 sel=0;KCNQ2 W236L pot=0
O=C(O)/C=C/C(=O)c1ccc2c(c1)CCc1ccccc1-2 | 0 | 8.6 | - | - | CHO-K1 Tl ctr=30;KCNQ1 pot spec=0;KCNQ2 pot confirm=35;Kir2-1 sel=0;KCNQ2 W236L pot=0
CCc1nc(Nc2ccc(OC)cc2OC)c2oc3ccccc3c2n1 | 0 | - | - | -
O/N=C(\c1ccccc1)c1nccc2ccccc12 | 0 | - | - | -
CC(NS(=O)(=O)c1ccc2c(c1)OCCO2)c1ccccc1 (configuration not stated) | 0 | 0 | - | -
O=C(Nc1cccc(-c2cccc(Cl)c2)c1)C1CCN(Cc2ccc(CO)o2)CC1 | 0 | - | 63% | 0
COC(=O)c1ccc(NC(=O)CSC2=Nc3ccccc3C3CC=NN23)cc1 (configuration not stated) | 0 | - | - | -
Cc1cccc(Nc2nc(N)nc(CN3CCN(c4ccc(F)cc4)CC3)n2)c1 | 0 | 6.9 | 0 | 0 | CHO-K1 Tl ctr=44;KCNQ1 pot spec=0;KCNQ2 pot confirm=0;Kir2-1 sel=0;KCNQ2 W236L pot=0
Cc1cc(SCC(=O)c2cccs2)nc2ccccc12 | 0 | 0 | - | -
CC(NC(=O)Nc1ccc(Cl)cc1)C1CCCO1 (configuration not stated) | 0 | - | - | -
NC(=O)C1CCN(C(=O)c2cc3c(s2)CCCC3)CC1 | 0 | - | 0 | 0
O=C(COc1ccccc1Br)Nc1ccc2c(c1)OCCCO2 | 0 | - | - | -
O=C(Nc1n[nH]c(=S)s1)c1ccc2ccccc2c1 | 0 | 6.5 | 0 | 222% | CHO-K1 Tl ctr=0;KCNQ1 pot spec=16;KCNQ2 pot confirm=8.2;Kir2-1 sel=0;KCNQ2 W236L pot=18%
CCn1c(C)c(C)c2cc(C(=O)N3CCCC3)ccc21 | 0 | 0 | - | -
O=C(/C=C/c1cccs1)NCc1ccc2c(c1)OCO2 | 0 | 8.6 | 0 | 0 | CHO-K1 Tl ctr=12;KCNQ1 pot spec=0;KCNQ2 pot confirm=1.0;Kir2-1 sel=0;KCNQ2 W236L pot=0
O=C(O)CCS(=O)(=O)c1nc(-c2cccs2)cc(C(F)(F)F)n1 | 0 | - | - | -
Cc1occc1C(=O)Nc1ccc2c(c1)CCC2 | 0 | 7.2 | 0 | 0 | CHO-K1 Tl ctr=0;KCNQ1 pot spec=0;KCNQ2 pot confirm=32;Kir2-1 sel=0;KCNQ2 W236L pot=0
S=C(NCCc1ccc(Cl)cc1)NCc1ccccc1 | 0 | - | 0 | 0
C=CCn1c(=S)[nH]c2cc(C(=O)Nc3ccc(OC)c(OC)c3)ccc2c1=O | 0 | - | - | -
Oc1c(Br)cc(Br)cc1C=Nc1cccc2ncccc12 | 0 | 14 | 0 | 0 | CHO-K1 Tl ctr=0;KCNQ1 pot spec=0;KCNQ2 pot confirm=0;Kir2-1 sel=0;KCNQ2 W236L pot=0
O=C(CN1CCCCC1)NNc1nc(-c2ccccc2)c2cc(Cl)ccc2n1 | 0 | 11.1 | 0 | 0 | CHO-K1 Tl ctr=0;KCNQ1 pot spec=0;KCNQ2 pot confirm=15.4;Kir2-1 sel=0;KCNQ2 W236L pot=0
N/C(CN1CCCCC1)=N\S(=O)(=O)c1cc(Cl)cc(Cl)c1 | 0 | - | - | -

High-throughput results deposited in PubChem by Johns Hopkins Ion Channel Center.
